The full data set covers some 8,800 targets. This sample favours those with a hit. About 0.5% of all pairs of compound and target were hits. Values without a mark were called inactive.

From the supplement of paper PMC10849652 come the findings set out here.

What all share (experiment): log2 fold change, soluble protein after heating vs DMSO (PISA); higher = thermal stabilisation; K562 lysate, 10 uM; active = over 0.2 and 3.5 SD of the protein, either way, in both replicates (recomputed)
Compound in one test: C#Cc1cccc(Nc2ncnc3cc(OCCOC)c(OCCOC)cc23)c1 [erlotinib]
The gist of the method: (§1)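 K562 pellets were dounce-homogenised in PBS pH 7.4 with 1 mM MgCl2, and the crude extract at 1 mg/mL protein was treated with 10 μM compound for 30 min. Aliquots were heated for 3 min across 48°C-58°C, pooled, and brought to 0.5% NP-40 at 4°C; soluble protein was the supernatant after 21,000xg for 90 min. Soluble protein was quantified by TMTpro 16plex LC-MS/MS with channel sums equalised, and reported as log2 fold change in thermal stability against DMSO controls, with values from duplicates.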

Compound in test [1]: C1=CC(=CC=C1C2=NC3=C(N2)C=C(C=C3)C(=O)N)OC4=CC=C(C=C4)Cl
Put shortly:
as §1

Compound in test [2]: C1=CC=C(C=C1)C2=NC(=C(N2)C3=CC=NC=C3)C4=CC(=C(C=C4)Cl)O
The gist of the method:
as §1

Compound in test [3]: C1CCN(C1)C(=O)NC2=CC=CC(=C2)NC3=NC=C(C(=N3)NCCC4=CN=CN4)Br
The gist of the method: as §1

Compound in test [4]: C1CN(CCC1(CC2=CC=C(C=C2)Cl)N)C3=NC=NC4=C3C=CN4
Put shortly:
as §1

Compound in another test: C1COCCN1CCN2C3=CC=CC=C3N=C2NC(=O)C4=CC(=CC=C4)[N+](=O)[O-] [IRAK-1-4 Inhibitor I]
The gist of the method:
as §1

Compound in test [5]: C1=CC2=NC=CN=C2C=C1/C=C/3\C(=O)NC(=O)S3
The gist of the method:
as §1

Compound in test [6]: C/C(=N\NC(=O)C1=CC(=CC=C1)S(=O)(=O)N2CCOCC2)/C3=C(C=CC(=C3)Cl)O
Put shortly:
as §1

Compound in test [7]: C1=CC2=C(C=CC(=C2)/C=C\3/C(=O)NC(=NCC4=CC=CS4)S3)N=C1
Put shortly:
as §1

Compound in test [8]: C1=CC=C2C(=C1)C3=NNC4=CC=CC(=C43)C2=O
Put shortly: as §1

Sequence of UniProt Q9UHW9 (Q9UHW9 whole entry, looked up): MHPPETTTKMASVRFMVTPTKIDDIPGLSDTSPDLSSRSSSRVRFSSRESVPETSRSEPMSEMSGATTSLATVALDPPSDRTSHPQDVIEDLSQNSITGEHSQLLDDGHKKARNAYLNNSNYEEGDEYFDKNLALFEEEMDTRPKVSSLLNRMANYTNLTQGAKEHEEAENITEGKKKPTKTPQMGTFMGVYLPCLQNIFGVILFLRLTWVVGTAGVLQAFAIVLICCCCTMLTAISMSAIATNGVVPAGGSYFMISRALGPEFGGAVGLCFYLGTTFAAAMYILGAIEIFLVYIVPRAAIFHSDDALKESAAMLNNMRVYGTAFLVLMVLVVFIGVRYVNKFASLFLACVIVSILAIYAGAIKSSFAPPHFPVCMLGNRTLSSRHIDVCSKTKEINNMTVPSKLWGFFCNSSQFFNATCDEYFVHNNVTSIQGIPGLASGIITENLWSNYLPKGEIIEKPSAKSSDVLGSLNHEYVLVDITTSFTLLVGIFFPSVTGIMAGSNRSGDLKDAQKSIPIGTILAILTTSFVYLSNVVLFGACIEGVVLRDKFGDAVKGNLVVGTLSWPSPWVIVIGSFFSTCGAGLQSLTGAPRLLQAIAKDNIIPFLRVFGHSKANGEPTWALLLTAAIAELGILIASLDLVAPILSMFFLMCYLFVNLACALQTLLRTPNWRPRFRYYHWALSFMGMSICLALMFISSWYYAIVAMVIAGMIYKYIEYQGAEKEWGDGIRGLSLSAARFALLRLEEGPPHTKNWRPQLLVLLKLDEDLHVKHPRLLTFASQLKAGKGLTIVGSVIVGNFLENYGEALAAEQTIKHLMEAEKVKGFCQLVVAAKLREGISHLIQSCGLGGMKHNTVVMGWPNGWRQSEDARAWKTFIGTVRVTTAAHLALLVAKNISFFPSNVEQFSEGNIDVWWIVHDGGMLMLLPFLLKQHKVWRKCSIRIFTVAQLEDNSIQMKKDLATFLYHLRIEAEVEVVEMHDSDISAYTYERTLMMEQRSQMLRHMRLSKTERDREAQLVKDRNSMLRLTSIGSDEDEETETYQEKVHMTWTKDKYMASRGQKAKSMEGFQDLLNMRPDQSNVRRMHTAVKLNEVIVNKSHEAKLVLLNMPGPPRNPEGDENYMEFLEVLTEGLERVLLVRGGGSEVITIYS
Sequence of UniProt B2RUZ4 (B2RUZ4 whole entry, looked up): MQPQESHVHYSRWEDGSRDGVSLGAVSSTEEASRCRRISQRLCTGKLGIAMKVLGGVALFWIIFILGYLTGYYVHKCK
Sequence of UniProt O60906 (O60906 whole entry, looked up): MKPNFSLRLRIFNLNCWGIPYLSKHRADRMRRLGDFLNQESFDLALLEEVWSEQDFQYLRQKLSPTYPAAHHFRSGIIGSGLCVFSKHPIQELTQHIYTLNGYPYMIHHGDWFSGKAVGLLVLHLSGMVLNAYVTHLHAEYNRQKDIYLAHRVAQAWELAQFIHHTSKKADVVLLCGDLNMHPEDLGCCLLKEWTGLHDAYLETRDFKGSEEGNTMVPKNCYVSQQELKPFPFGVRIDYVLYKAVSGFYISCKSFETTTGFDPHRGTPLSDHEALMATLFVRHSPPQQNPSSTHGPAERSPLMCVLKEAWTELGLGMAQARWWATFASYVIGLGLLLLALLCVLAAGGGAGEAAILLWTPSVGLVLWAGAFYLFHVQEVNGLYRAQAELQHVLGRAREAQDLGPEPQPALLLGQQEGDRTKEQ
Sequence of UniProt P49675 (P49675 whole entry, looked up): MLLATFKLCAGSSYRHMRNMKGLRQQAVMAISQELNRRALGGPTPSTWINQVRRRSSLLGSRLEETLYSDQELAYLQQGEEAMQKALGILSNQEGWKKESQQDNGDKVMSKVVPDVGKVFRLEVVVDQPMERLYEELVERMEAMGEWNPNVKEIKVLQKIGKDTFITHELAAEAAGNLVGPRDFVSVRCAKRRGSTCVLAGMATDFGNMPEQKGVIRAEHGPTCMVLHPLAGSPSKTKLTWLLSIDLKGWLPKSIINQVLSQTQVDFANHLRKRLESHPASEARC

Regarding SLC12A6 isoform 2 (UniProt Q9UHW9), the log2 fold change with erlotinib is 0.013; in test [1], 0; in test [2] it was -0.019; in [3], -0.139; in [4], -0.049; in the test with IRAK-1-4 Inhibitor I, 0.089.
Regarding SMPD2 (UniProt O60906), the log2 fold change with erlotinib was -1.38 (active); in test [1], -0.551; in [2], -0.112; in test [3], -0.024; in test [4], 0.022; in the test with IRAK-1-4 Inhibitor I it was 0.065.
In the case of SMC4 (UniProt C9JJ64), the log2 fold change in test [5] is -0.013.
Consider SMIM1 (UniProt B2RUZ4), for which the log2 fold change was 0.172 in the test with erlotinib; -0.145 in [1]; -0.114 in test [5]; 0.063 in [2]; 0.086 in test [3]; -0.016 in [4]. The log2 fold change with IRAK-1-4 Inhibitor I is -0.214.
STAR (UniProt P49675): the log2 fold change with erlotinib was 0.207; in [6], 0.01; in [1], -0.192; in test [7] it was -0.029; in test [2], 0.042; in [8] it was -0.058. For the same target, the log2 fold change in test [3] is -0.125; in test [4], -0.035; with IRAK-1-4 Inhibitor I, -0.031.
